JMJD2A Tudor inh: inhibitors of human JMJD2A Tudor domain | O75164 | AlphaScreen JMJD2A-Tudor / H3K4me3 peptide binding | Potency, µM (series often up to 114 µM), inactives show top-dose activity change, negative = inhibition, hits mostly inhibitors | 390,000 compounds, 4.4% hits | AID 504339; also: % is scaled to controls: 0 for no effect and ±100 for the full control effect; nearly all actives have a fitted effect of over 50% in size
PLK1 PBD inh: PLK1 (human) polo-box domain binding inhibition. P53350. Plk1 PBD binding of FITC phosphopeptide, fluorescence polarization. Potency, µM, inactives show max response, negative = inhibition, actives largely listed as inhibitors. 360,000 compounds, 2.8% hits. AID 720504; also: series mostly up to about 57 µM; % is scaled to controls: 0 for no effect and ±100 for the full control effect; nearly all actives have a fitted effect of over 65% in size
G9a inh: G9a (human) methyltransferase inhibition. 350,000 compounds, 8.8% hits. Potency, µM (series often up to 102 µM), without a hit: at the highest dose activity, negative = inhibition, usual class: inhibitors. G9a H3K9 monomethylation, AlphaScreen, 2 h. Q96KQ7; also: % is scaled to controls: 0 for no effect and ±100 for the full control effect; nearly all actives have a fitted effect of over 75% in size
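Readings reflect AlphaScreen signal from monomethyl-H3K9 antibody detection. HMT at 20 nM; substrate b-H3K9 500 nM; cofactor SAM 20 uM; 2 h RT reaction; compounds tested as titrations in qHTS with 15 min preincubation.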
ALOX12 inh: blocks human arachidonate 12S-lipoxygenase | purified 12hLO, xylenol orange hydroperoxide absorbance | Potency, µM (doses to about 108 µM), inactives show at the highest dose activity change, negative = inhibition, usual class: inhibitors | P18054 | 580,000 compounds, 1.1% hits; also: % is scaled to controls: 0 for no effect and ±100 for the full control effect
Target sequence (P18054 whole entry, looked up): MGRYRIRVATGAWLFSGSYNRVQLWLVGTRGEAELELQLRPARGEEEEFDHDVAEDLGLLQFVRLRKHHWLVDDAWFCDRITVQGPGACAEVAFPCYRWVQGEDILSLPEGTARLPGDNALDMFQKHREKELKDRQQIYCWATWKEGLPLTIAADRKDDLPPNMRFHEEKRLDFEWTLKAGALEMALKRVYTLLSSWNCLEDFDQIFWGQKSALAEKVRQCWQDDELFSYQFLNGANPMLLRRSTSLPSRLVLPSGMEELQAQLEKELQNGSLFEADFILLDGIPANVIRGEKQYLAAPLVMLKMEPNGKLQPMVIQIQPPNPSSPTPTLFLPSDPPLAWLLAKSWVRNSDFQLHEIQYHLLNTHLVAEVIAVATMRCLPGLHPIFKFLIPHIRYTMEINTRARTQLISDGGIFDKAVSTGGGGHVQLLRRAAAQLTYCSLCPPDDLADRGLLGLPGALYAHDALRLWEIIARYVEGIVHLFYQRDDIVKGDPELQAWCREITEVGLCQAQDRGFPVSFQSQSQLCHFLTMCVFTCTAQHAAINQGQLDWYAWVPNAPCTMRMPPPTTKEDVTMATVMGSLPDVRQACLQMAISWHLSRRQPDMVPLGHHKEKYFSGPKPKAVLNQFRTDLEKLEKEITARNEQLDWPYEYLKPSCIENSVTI
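Hydroperoxide product was detected by ferrous iron/xylenol orange as the 573 to 405 nm absorbance ratio. Arachidonic acid at 40 uM (final) was turned over for 30 min at room temperature by 150 nM human 12hLO, pH 7.0 Hepes buffer, after 15 min compound preincubation.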
HP1b binding inh: blocks HP1-beta chromodomain binding to methylated histone tails; P83916; AlphaScreen HP1-beta / biotin-H3K9me3 peptide binding; Potency, µM (series often up to 114 µM), without a hit: at the top dose activity change, negative = inhibition, usual class: inhibitors; 390,000 compounds, 0.56% hits; AID 540317; also: nearly all actives have a fitted effect of over 70% in size
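HP1-beta protein (50 nM final) preincubated 30 min at room temperature with biotinylated H3(1-18)K9me3 peptide (50 nM) in PBS pH 7.4, 0.01% Tween-20, then compound added for 30 min. AlphaScreen streptavidin donor/nickel chelate acceptor beads (10 ug/mL final), 30 min dark, luminescence read.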
BAZ2B inh: blocks human BAZ2B; 360,000 compounds, 4.4% hits; AlphaScreen BAZ2B-H3K14Ac peptide displacement; Potency, µM (top dose mostly 114 µM), for inactives: at the highest dose activity change, negative = inhibition, usual class: inhibitors; Q9UIF8; also: % is scaled to controls: 0 for no effect and ±100 for the full control effect; nearly all actives have a fitted effect of over 60% in size
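Protein-peptide AlphaScreen: BAZ2B 50 nM, b-H3K14Ac 50 nM, 1x PBS pH 7.4 + 0.01% Tween-20. Preincubation 30 min RT; cpd 30 min RT (top 110 uM); beads 20 min RT, light-protected.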
* hit, by the source's call; ? = inconclusive; / = not tested or not shown; ! = not confirmed by another sample; [ ] = remark or other dose. Only some compounds are listed: those with a hit (about 9% of all), similar ones and a draw of the others. Calls follow the shape of the dose curve; as a rule, active = well fitted curve in the direction sought with a large enough effect; inconclusive = small, poorly fitted or top-dose-only effect, or another doubt; inactive = no such curve, though single readings can be large; an effect the other way counts as inactive or inconclusive. Potency is read from the fitted curve at half-maximal effect.

SMILES	JMJD2A Tudor inh	PLK1 PBD inh	G9a inh	ALOX12 inh	HP1b binding inh	BAZ2B inh
Clc1ccc(OCc2nc(-c3ccccn3)n[nH]2)cc1	20µM*	-2%	85%[59 µM]	26%	53%	22µM*
COc1ccc(C2=NOC(C(=O)Nc3ccc4c(c3)OCO4)C2)cc1OC (stereo unspecified)	-26%	-10%	50µM*	3%	17%	/
CC(C)c1ccc(CNc2ccc3c(c2)ncn3C)cc1	?	2%	?	0%	1%	40µM*
COc1ccc(CNS(=O)(=O)CCNC(=O)c2cccc(OC)c2)cc1	-14%	-3%	50µM*	-7%	21%	5%
CCCCCOc1ccc(C(O)C(CN2CCOCC2)c2ccccc2)cc1 (stereo unspecified)	?	27µM*	/	?	28%	-2%
O=C1C=C(N2CCCCC2)c2ccccc2C1=O	-7%	-7%	/	265%	?	/
Cc1ccc(C(=O)COC(=O)c2cc(Cl)nc3ccccc23)cc1C	8%	-5%	2%[59 µM]	0%	54%	-5%
CC(C)=CCc1c(O)cc(C)oc1=O	/	/	-4%[2.33 µM]	/	/	/
COC(=O)c1ccc(NC(=S)NC2c3ccccc3CC2O)cc1 (stereo unspecified)	-4%	-15%	50µM*	?	-7%	1%
Cn1c(=O)cc(OCC(=O)NCCCN2CCN(c3cccc(Cl)c3)CC2)c2ccccc21	-35%	-18%	50µM*	361%	17%	-29%
CNC(=O)[C@@H]1CN(S(=O)(=O)c2cn(C)cn2)C[C@H]1COC	/	/	/	34%	/	/
c1ccc2nc3c(cc2c1)CCCCCC3	6%	-8%	4%[59 µM]	0%	35%	0%
CS(=O)(=O)Oc1ccc2c(c1)O/C(=C\c1ccc(Cl)cc1Cl)C2=O	/	/	/	8%	/	/
CN(Cc1cc(C[C@@H]2C[C@H](NC(=O)C(C)(C)C)C2(C)C)no1)c1ccccc1	/	/	/	7%[176 µM]	/	/
CCOC(=O)Cn1c(=O)oc2cc(S(=O)(=O)Nc3ccc(N(CC)CC)cc3C)ccc21	?	-26%	40µM*	?	0%	?
NC(=O)COc1ccc(NC(=O)Cn2ncc3ccccc3c2=O)cc1	/	/	/	-2%	/	/
COc1ccc(CCNC(=O)C(CC(C)C)NC(N)=O)cc1 (stereo unspecified)	-2%	-3%	22%	-3%	30%	-3%
CN1CCNc2nc(COc3ccc(F)cc3)n(Cc3ccccc3)c2C1=O	/	/	/	31%[176 µM]	/	/
O=C(O)c1cccc(Nc2nc(-c3cccnc3)nc3ccccc23)c1	?	-6%	?	-23%	37%	?
COc1cc(/C=C/c2nc3ccccc3s2)cc(OC)c1O	-7%	33%	50µM*	?	17%	?
NC(=O)c1cc2ccccc2o/c1=N\NC(=O)c1ccc(F)cc1	-18%	-10%	11%	-5%	32%	-23%
CC(=O)N1c2c(cc(Br)cc2S(=O)(=O)N2CCN(C(=O)c3ccco3)CC2)CC1C (stereo unspecified)	22µM*	4.7µM*	?	0%	-10%	-1%
CCOc1ccccc1N1CCN(Cc2ccco2)CC1	3.5µM*	-6%	-6%[12.7 µM]	?	?	50µM*
COc1cc(OC)cc(-c2sc3ccc(OC)cc3c2C#CCCO)c1	-30%	1%	-2%[0.501 µM]	?	43%	?
CCOC(=O)c1cc(-c2ccccc2)n(CCC(=O)N2CCN(c3ccc(OC)cc3)CC2)c1C	?	-4%	?	10%	?	25µM*
SMILES	JMJD2A Tudor inh	PLK1 PBD inh	G9a inh	ALOX12 inh	HP1b binding inh	BAZ2B inh
CN(Cc1ccccc1)C(=O)COC(=O)c1cc(S(=O)(=O)N(C)C)ccc1N1CCCC1	-12%	5%	50µM*	-13%	22%	-19%
Cc1ccc(S(=O)(=O)N2CCN3CCCC3C2)cc1 (stereo unspecified)	-11%	-3%	-4%	3%	20%	0%
COC(=O)c1sc(N2C(=O)C(O)=C(C(=O)c3ccc(C)o3)C2c2cccs2)nc1C (stereo unspecified)	?	27µM*	10µM*	/	6%	-31%
O=S(=O)(Nc1nc2ccc(S(=O)(=O)N3CCCC3)cc2s1)c1ccc(F)cc1	-28%	17µM*	40µM*	-22%	-9%	?
Clc1ccc(Oc2cnns2)cc1Cl	18%	-2%	51%	-13%	53%	12%
O=C(CNC(=O)c1ccncc1)N/N=C/c1ccccn1	?	-6%	-31%	-3%	8%	79µM*
COc1ccc(N2CCN(C(=S)NC(=O)c3cccs3)CC2)c([N+](=O)[O-])c1	50µM*	-11%	32µM*	?	?	?
CCOc1ccc(NC(=S)NCc2nc3ccccc3[nH]2)cc1	-25%	-25%	45%[59 µM]	133%	4%	-22%
CC1=CC2CC1C1C(=O)N(c3ccc(S(=O)(=O)Nc4nc(C)cc(C)n4)cc3)C(=O)C21 (stereo unspecified)	-11%	-11%	?	-13%	28%	-7%
COc1cccc(NC(=O)CN2CCSc3ccccc32)c1	-33%	-1%	22µM*	?	3%	?
COCCNC(=S)N/N=C(\C)c1ccc(O)cc1	-5%	-10%	56%[59 µM]	-2%	37%	-13%
O=C(CSc1nnnn1-c1ccc(Cl)cc1)Nc1cccnc1Cl	-14%	-12%	14%[59 µM]	-18%	13%	5%
Cc1ccc(-c2nnc(Nc3cccc(Br)c3)c3ccccc23)cc1S(=O)(=O)N1CCN(C)CC1	?	/	-51%[59 µM]	5%	3%	?
O=C(Nc1cccc(O)c1)C(=O)Nc1ccccn1	-1%	4%	-11%[59 µM]	-3%	11%	-24%
COCCn1c(SCC(=O)Nc2c(C)n(C)n(-c3ccccc3)c2=O)nc2ccccc2c1=O	-15%	-1%	9%[12.7 µM]	?	56%	-7%
COc1ccc(CNCc2ccc(C)cc2)c(OC)c1	3.2µM*	-1%	35µM*	?	?	56µM*
COc1ccc(N2C(=O)CC(N3CCN(c4ccc(C(=O)c5cccnc5)cc4)CC3)C2=O)cc1 (stereo unspecified)	-15%	-1%	3%[59 µM]	4%	9%	-5%
Nc1nc(CN2CCCCCC2)nc(Nc2ccccc2)n1	20µM*	-24%	?	-6%	13%	10µM*
